Records with an inconclusive call do not appear. The source made the active and inactive calls. Rule for the calls, unless noted: active = hit-call score of the fitted dose curve at least 0.9, where 1 is the maximum; inactive = score below 0.9.
How the values were obtained:
[1] = ACEA_ER_80hr: ACEA Biosciences xCELLigence Real-Time Cell Analysis on Estrogen Receptor Agonism for Proliferation (AID 2282667; active = hit-call score of the fitted dose curve at least 0.9, where 1 is the maximum); settings: T47D proliferation, impedance (xCELLigence), 80 h
Method in brief: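 Real-time impedance growth kinetics of human T-47D breast cells read 80 h after dosing, gain-of-signal fitted relative to DMSO. Compounds: 1:4 serial series, top final concentration 100 uM, n = 2.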

[2] = ATG_CRE_CIS: Attagene CIS-FACTORIAL HepG2 Assay for human cAMP Responsive Element (CRE) binding protein 3 (AID 2282926); settings: HepG2 CRE cis-reporter, Attagene multiplexed mRNA; actives raise or lower the signal
Method in brief: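 Endogenous transcription factor activity read via CRE-regulated reporter transcripts in transfected HepG2 cells. After 24 h exposure, RNA was reverse-transcribed, amplified, fluorescently labelled and sized by capillary electrophoresis; gain or loss fitted against DMSO.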

[3] = target: CCAAT/enhancer-binding protein beta (Homo sapiens) (UniProt P17676); assay: ATG_C_EBP_CIS: Attagene CIS-FACTORIAL HepG2 Assay for human CCAAT/Enhancer Binding Protein (C/EBP) beta (AID 2282927); settings: HepG2 Attagene cis-factorial transcription factor reporter; actives raise or lower the signal
Method in brief: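 RT-PCR/capillary electrophoresis fluorescence of reporter mRNA, 24 h post-dose, in HepG2 cells carrying transfected cis-promoter reporter units. Bidirectional curve fitting against DMSO baseline captures gain or loss of signal.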

[4] = ATG_CMV_CIS: Attagene CIS-FACTORIAL HepG2 Assay for human CMV (Internal Marker) (AID 2282928); settings: HepG2 CMV promoter reporter, transcription factor profiling; actives raise or lower the signal;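 note: endpoint acts as a background internal control marker rather than a target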
Method in brief: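 Readout: fluorescent reporter cDNA fragments separated by capillary electrophoresis after RT-PCR and HpaI cut. Cells: HepG2 carrying transfected cis-promoter reporter constructs, dosed 24 h. Endpoint serves as background internal-marker control, fit bidirectionally versus DMSO.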

[5] = ATG_DR4_LXR_CIS: Attagene CIS-FACTORIAL HepG2 Assay for human Liver X Receptor (LXR), DR4 submotif (AID 2282929); settings: HepG2 Attagene DR4 cis-reporter, mRNA transcription; actives raise or lower the signal
Method in brief: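 Readout: reporter transcript fluorescence after RT-PCR and capillary electrophoresis, fitted bidirectionally against DMSO controls. Human HepG2 liver cells carried transiently transfected multiplexed reporter constructs; endogenous transcription factor activity measured 24 h post-dosing.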

[6] = target: Aryl hydrocarbon receptor (Homo sapiens) (UniProt P35869); assay: ATG_Ahr_CIS: Attagene CIS-FACTORIAL HepG2 Assay for human Aryl Hydrocarbon Receptor (Ahr) (AID 2282930); settings: HepG2 AhR cis-factorial reporter transcription; actives raise or lower the signal
Method in brief: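 HepG2 cells transiently transfected with cis-element-driven multiplexed reporter transcription units; endogenous transcription factor activity measured as reporter mRNA 24 h after dosing. RT-PCR, 6-FAM labelling, HpaI digestion, capillary electrophoresis; bidirectional fitting versus DMSO baseline.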

[7] = ATG_AP_1_CIS: Attagene CIS-FACTORIAL HepG2 Assay for human Activator Protein 1 (AP-1) (AID 2282931); settings: HepG2 Attagene cis-factorial AP-1 reporter mRNA; actives raise or lower the signal
Method in brief: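 Reporter transcripts were measured 24 h after dosing by RT-PCR and capillary electrophoresis of fluorescent fragments. Cells: HepG2 carrying transfected cis-regulated reporter constructs reading endogenous factor activity. Gain or loss fitted against DMSO.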

[8] = ATG_AP_2_CIS: Attagene CIS-FACTORIAL HepG2 Assay for human Activator Protein 2 (AP-2) (AID 2282932); settings: HepG2 AP-2 cis-reporter, Attagene transcription factor profiling; actives raise or lower the signal
Method in brief: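 Cells (HepG2) transfected with promoter-driven reporter constructs, treated 24 h. Total RNA reverse-transcribed, reporter cDNA PCR-amplified, FAM-labelled by primer extension, digested, resolved by capillary electrophoresis. Activity fitted both directions versus DMSO.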

[9] = ATG_BRE_CIS: Attagene CIS-FACTORIAL HepG2 Assay for human Bone Morphogenetic Protein (BMP) Response Element (BRE) (AID 2282933); settings: HepG2 BMP response element reporter, Attagene transcription factor profiling; actives raise or lower the signal
Method in brief: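 HepG2 cells transiently transfected with multiplexed cis-element reporter units were dosed with chemical for 24 h. Reporter mRNA was measured by RT-PCR with fluorescent labelling, HpaI digestion and capillary electrophoresis; bidirectional fitting relative to DMSO.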

[10] = target: Retinoic acid receptor alpha (Homo sapiens) (UniProt P10276); assay: ATG_DR5_RAR_CIS: Attagene CIS-FACTORIAL HepG2 Assay for human Retinoic Acid Receptor Alpha (RARE), DR5 submotif (AID 2282934); settings: HepG2 Attagene cis-factorial RARE DR5 reporter, mRNA; actives raise or lower the signal;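 for AC50: reporter responds to endogenous RAR alpha beta and gamma in HepG2 not RARA alone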
Method in brief: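 HepG2 cells transiently transfected with multiplexed reporter units under cis (DR5 RARE) promoters, so endogenous transcription factor activity is measured. After 24 h compound exposure, reporter mRNA is quantified by RT-PCR with fluorescent labelling and capillary electrophoresis; bidirectional fitting versus DMSO.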

Measured: AC50

Chain of Retinoic acid receptor alpha (Homo sapiens) (P10276 whole entry, looked up): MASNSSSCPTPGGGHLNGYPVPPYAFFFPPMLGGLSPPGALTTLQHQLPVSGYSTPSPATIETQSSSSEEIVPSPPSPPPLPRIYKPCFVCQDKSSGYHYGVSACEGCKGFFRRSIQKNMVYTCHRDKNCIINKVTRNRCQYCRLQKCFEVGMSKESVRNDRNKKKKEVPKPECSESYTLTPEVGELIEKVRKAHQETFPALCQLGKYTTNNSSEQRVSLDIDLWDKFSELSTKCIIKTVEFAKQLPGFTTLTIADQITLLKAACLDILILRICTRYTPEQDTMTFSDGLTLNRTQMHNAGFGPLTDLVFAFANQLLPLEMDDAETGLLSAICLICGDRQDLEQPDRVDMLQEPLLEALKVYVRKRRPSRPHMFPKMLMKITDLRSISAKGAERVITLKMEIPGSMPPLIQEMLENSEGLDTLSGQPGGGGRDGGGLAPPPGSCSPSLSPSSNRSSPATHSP
Chain of CCAAT/enhancer-binding protein beta (Homo sapiens) (P17676 whole entry, looked up): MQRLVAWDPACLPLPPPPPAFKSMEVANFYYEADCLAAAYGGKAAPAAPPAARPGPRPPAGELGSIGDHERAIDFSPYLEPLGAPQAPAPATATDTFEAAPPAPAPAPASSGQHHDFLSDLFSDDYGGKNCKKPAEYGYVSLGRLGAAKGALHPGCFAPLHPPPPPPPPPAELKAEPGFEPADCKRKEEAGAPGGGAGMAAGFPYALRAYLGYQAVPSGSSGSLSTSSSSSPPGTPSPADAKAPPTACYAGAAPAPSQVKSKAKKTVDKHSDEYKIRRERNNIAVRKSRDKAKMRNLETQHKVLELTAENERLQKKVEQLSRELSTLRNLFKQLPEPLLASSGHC
Chain of Aryl hydrocarbon receptor (Homo sapiens) (P35869 whole entry, looked up): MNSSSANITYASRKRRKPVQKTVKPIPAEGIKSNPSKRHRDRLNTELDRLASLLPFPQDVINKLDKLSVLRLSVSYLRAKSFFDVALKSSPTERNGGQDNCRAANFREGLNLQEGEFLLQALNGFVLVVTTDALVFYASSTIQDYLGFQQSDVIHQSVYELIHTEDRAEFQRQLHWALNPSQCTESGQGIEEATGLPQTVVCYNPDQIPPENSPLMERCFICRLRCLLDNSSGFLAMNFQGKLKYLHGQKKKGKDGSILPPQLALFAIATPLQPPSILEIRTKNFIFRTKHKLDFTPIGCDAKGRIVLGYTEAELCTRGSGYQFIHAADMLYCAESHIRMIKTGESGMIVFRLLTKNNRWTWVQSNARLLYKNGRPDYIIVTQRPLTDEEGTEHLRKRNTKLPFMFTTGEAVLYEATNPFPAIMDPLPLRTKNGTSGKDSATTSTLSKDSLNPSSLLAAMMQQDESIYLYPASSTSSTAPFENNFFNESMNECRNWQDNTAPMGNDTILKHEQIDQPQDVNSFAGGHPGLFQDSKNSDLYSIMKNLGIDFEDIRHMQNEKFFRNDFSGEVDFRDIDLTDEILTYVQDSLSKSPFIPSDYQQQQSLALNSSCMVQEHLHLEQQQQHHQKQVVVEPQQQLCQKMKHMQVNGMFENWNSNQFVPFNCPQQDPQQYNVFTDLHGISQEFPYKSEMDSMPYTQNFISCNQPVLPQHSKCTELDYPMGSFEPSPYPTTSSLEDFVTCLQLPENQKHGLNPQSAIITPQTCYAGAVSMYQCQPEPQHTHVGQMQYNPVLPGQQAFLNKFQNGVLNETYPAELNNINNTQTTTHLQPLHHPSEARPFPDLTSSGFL

COc1cc(O)c(C(=O)c2ccccc2)cc1S(=O)(=O)O
inactive: all assays above

O=C(O)C1CCC(C(=O)O)CC1 (centres undefined)
inactive: all assays above

N=C1C=CC(=C(c2ccc(N)cc2)c2ccc(N)cc2)C=C1
inactive: [1] | [2] | [7] | [10]
active: [3] 168 µM | [4] 33.4 µM | [5] 27.6 µM | [6] 8.36 µM | [8] 24.7 µM | [9] 33.4 µM

CC1CCC(C(C)(C)S)C(=O)C1 (centres undefined)
inactive: all assays above

CCC(C)c1ccccc1 (centres undefined)
inactive: all assays above

CC1=CP(=O)(c2ccccc2)CC1 (centres undefined)
inactive: all assays above

CC(C)CCCCCOC(=O)CS
inactive: all assays above

Cc1ccc2c(c1)CCCN2
active: [6] 20.2 µM
inactive: all other assays above

CC1(C)[C@@H]2CC[C@@]1(C)C(=O)C2
inactive: all assays above

Nc1ccc(C(=O)O)cc1
active: [1] 50 µM
inactive: all other assays above

CN(C)c1ccc2nc3ccc(=[N+](C)C)cc-3sc2c1
active: [4] 1.69 µM | [6] 5.2 µM | [7] 19.8 µM | [9] 12.2 µM
inactive: all other assays above

CCOC(=O)c1ccc(C)cc1
inactive: all assays above

CC/C=C\CCOC(=O)c1ccccc1O
inactive: all assays above

Nc1ccc(Cl)c(N)c1
active: [6] 6.09 µM
inactive: all other assays above

CC1C(C)(C)C2=C(C(=O)CCC2)C1(C)C (centres undefined)
inactive: all assays above

CC1=C(O)C(=O)C(C)O1 (centres undefined)
inactive: all assays above

CO[Si](CCCS)(OC)OC
inactive: all assays above

CCCC/C=C/C=C\C=O
active: [4] 159 µM | [5] 135 µM | [7] 149 µM
inactive: all other assays above

CC(Cl)COP(=O)(OCC(C)Cl)OCC(C)Cl (centres undefined)
inactive: all assays above

Cc1cc(C)n(CO)n1
inactive: all assays above

C1CCSC1
inactive: all assays above

COc1cc(C)ccc1O
inactive: all assays above

CCCCCCCCCCCCCC(=O)OC(C)C
inactive: all assays above

O=C(OCCc1ccccc1)c1ccccc1
inactive: all assays above

C=C[C@@]1(C)CC(=O)[C@]2(O)[C@@]3(C)[C@@H](O)CCC(C)(C)[C@@H]3[C@H](O)[C@H](OC(C)=O)[C@@]2(C)O1
active: [1] 2.59 µM | [2] 3.45 µM | [4] 0.476 µM | [5] 0.51 µM | [10] 3.81 µM
inactive: [3] | [6] | [7] | [8]
